Source: PubChem
A selection: hits, their analogues and other compounds. The true share with any hit is near 13%.
LMNA splice mod – qHTS Assay for Modulators of Lamin A Splicing; HeLa LMNA splicing GFP/RFP minigene ratio, 48 h; Potency, µM (series often up to 46.1 µM), usual class: inhibitors; AID 1487, 2009; 200,000 tested, 0.01% active; active = well fitted inhibition curve with a large enough effect in the signal ratio, with a control signal flat, not every such curve was filed as active; inconclusive = small, poorly fitted or top-dose-only effect, or effect the other way, or a change in a side signal; the % refers to the signal ratio
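Read-out is the ratio of GFP to DsRed2 object intensity, acquired by 488 nm laser-scanning cytometry on HeLa lamin A-EGFP minigene reporter cells. Compound incubation 48 hrs at 37 °C in Opti-MEM with 2% FBS; DMSO 0.5% final.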
ALDH1A1 block – qHTS Assay for Inhibitors of Aldehyde Dehydrogenase 1 (ALDH1A1); 220,000 tested, 7.3% active; AID 1030, 2008; Aldehyde dehydrogenase 1A1 (Homo sapiens), P00352; Purified ALDH1A1, NADH fluorescence, propionaldehyde substrate; Potency, µM (titrated, usually from 75.3 µM), actives largely listed as inhibitors; active = well fitted inhibition curve with a large enough effect, not every such curve was filed as active; inconclusive = small, poorly fitted or top-dose-only effect, or another doubt; inactive = no such curve, though single readings can be large or run the other way
G9a inh – qHTS Assay for Inhibitors of Histone Lysine Methyltransferase G9a | G9a H3K9 monomethylation, AlphaScreen, 2 h | Potency, µM (highest dose often 102 µM), hits mostly inhibitors | 350,000 tested, 8.8% active | AID 504332, 2011; note: nearly all actives have a fitted effect of over 75% in size
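Enzyme 20 nM + cpd, 15 min RT; add b-H3K9 pep 500 nM / SAM 20 uM; 2 h RT; anti-H3K9me1 Ab 0.5 ug/mL + SA donor / anti-rabbit acceptor beads 20 ug/mL each, 10 min; AlphaScreen read.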
Sfp inh – qHTS Assay for Inhibitors of Bacillus subtilis Sfp phosphopantetheinyl transferase (PPTase); 4'-phosphopantetheinyl transferase ffp (Bacillus subtilis), Q9F4F7; Biochemical Sfp PPTase activity, qHTS; Potency, µM, actives largely listed as inhibitors; 310,000 tested, 3.5% active;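 note: the enzyme is Sfp with the accession as filed and its product quenches rhodamine fluorescence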
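Compounds were incubated with enzyme (final 15 nM) for 15 min at room temperature before substrate addition started the reaction. Fluorescence at 525 nm excitation, 598 nm emission was recorded immediately and after 30 minutes.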
KDM4E inh – qHTS Assay for Inhibitors of Human Jumonji Domain Containing 2E (JMJD2E); JMJD2E catalytic domain, FDH-coupled NADH fluorescence (FDH is formaldehyde dehydrogenase); Potency, µM (series often up to 57.1 µM), hits mostly inhibitors; 230,000 tested, 1.6% active; active = well fitted inhibition curve with a large enough effect, not every such curve was filed as active; inconclusive = small, poorly fitted or top-dose-only effect, or another doubt; inactive = no such curve, though single readings can be large or run the other way; note: nearly all actives have a fitted effect of over 50% in size
Target sequence (B2RXH2 1-337 limits assumed): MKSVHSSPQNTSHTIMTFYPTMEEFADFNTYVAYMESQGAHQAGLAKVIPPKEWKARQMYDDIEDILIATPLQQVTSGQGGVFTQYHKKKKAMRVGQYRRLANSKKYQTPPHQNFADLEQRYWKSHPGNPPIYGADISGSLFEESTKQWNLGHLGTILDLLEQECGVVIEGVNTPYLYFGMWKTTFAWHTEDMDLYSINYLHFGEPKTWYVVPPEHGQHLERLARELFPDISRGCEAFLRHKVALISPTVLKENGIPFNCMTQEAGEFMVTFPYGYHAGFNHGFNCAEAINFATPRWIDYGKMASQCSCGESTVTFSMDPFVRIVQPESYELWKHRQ
miR-21 act – qHTS Assay for Modulators of miRNAs and/orActivators of miR-21. HeLa miR-21 FLuc reporter, luciferase, 48 h. AID 2288, 2010. 340,000 tested, under 10 active. Potency, µM (series often up to 38.3 µM), usual class: activators;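 note: miR-21 action dims this reporter so a rising signal means less miR-21 action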
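Compounds were titrated across several concentrations (up to approximately 40 uM) and incubated 48 hours with HeLa miR-21-FLuc reporter cells (miR-21 target sequence downstream of FLuc, endogenous miR-21). Readout was firefly luciferase luminescence after lytic detection reagent.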
Numbers stand for hits; [ ] = another dose, or the depositor's remark. Unless noted, calls come from the whole dose curve; as a rule, active = well fitted curve in the direction sought with a large enough effect; inconclusive = small, poorly fitted or top-dose-only effect, or another doubt; inactive = no such curve, though single readings can be large; an effect the other way counts as inactive or inconclusive.

What do the screens show for `O=C1NN(c2ccc(F)cc2)C(=O)/C1=C/c1cccs1`?
LMNA splice mod: inconclusive; ALDH1A1 block: 25µM; G9a inh: 45µM; Sfp inh: inactive; KDM4E inh: inactive; miR-21 act: inactive

Results for COc1cccc(-n2c(C)c3c(OC)cccc(=O)c3c2C)c1 ?
LMNA splice mod: inactive; ALDH1A1 block: inconclusive; G9a inh: inconclusive; Sfp inh: 50µM; KDM4E inh: inactive; miR-21 act: inactive

How did COc1ccccc1OCCC(=O)OCC(=O)Nc1cc(S(=O)(=O)N(C)C)ccc1Cl do in these assays?
LMNA splice mod: inactive; ALDH1A1 block: 3.2µM; G9a inh: inactive; Sfp inh: inactive; KDM4E inh: inactive; miR-21 act: inactive

How did Cc1cc2cc(C(c3nnnn3Cc3ccco3)N3CCc4ccccc4C3)c(=O)[nH]c2cc1C (stereo not given) do in these assays?
LMNA splice mod: inactive; ALDH1A1 block: inconclusive; G9a inh: inconclusive; Sfp inh: 11.2µM; KDM4E inh: inconclusive; miR-21 act: inactive

Results for CCc1cccc(NC(=O)C(c2ccccc2)N2Cc3ccccc3C2=O)c1 (stereo not given) ?
LMNA splice mod: inactive; G9a inh: inactive; miR-21 act: inactive

Results for COc1cc(NC(C)CCCN)c2ncccc2c1 (stereo not given) ?
ALDH1A1 block: inactive; G9a inh: 13µM; Sfp inh: inactive; KDM4E inh: inconclusive

Results for Cc1c(Br)c([N+](=O)[O-])nn1C(C)C(=O)N1CCc2ccccc2C1 (stereo not given) ?
G9a inh: inactive; Sfp inh: inactive; miR-21 act: inactive

What do the screens show for `CN1CCCC(OC(=O)c2ccccc2Br)C1` (stereo not given)?
G9a inh: inactive; Sfp inh: inactive; miR-21 act: inactive

How did CC(C)(C)n1nnnc1C(c1cccc(C#N)c1)N1CCN2CCCC2C1 (stereo not given) do in these assays?
LMNA splice mod: inactive; ALDH1A1 block: 20µM; G9a inh: inactive[12.7 µM]; Sfp inh: inactive; KDM4E inh: inactive; miR-21 act: inactive

How did Cc1ccc(C)c(N2CCN(C(=O)c3cc4cc5ccc(C)cc5nc4o3)CC2)c1 do in these assays?
G9a inh: inactive; miR-21 act: inactive

How did Cc1cc(=O)oc2cc(NC(=O)Cc3ccccc3)ccc12 do in these assays?
G9a inh: inactive; Sfp inh: inactive; miR-21 act: inactive

Results for CCC(=O)OCC(=O)C1(OC(=O)CC)C(C)CC2C3C(Cl)CC4=CC(=O)C=C[C@@]4(C)C3C(O)C[C@@]21C (stereo not given in full) ?
ALDH1A1 block: inconclusive; G9a inh: inactive[2.33 µM]; Sfp inh: inactive; KDM4E inh: inconclusive

What do the screens show for `CCN(Cc1cc(=O)n2ccsc2n1)c1cccc2ccccc12`?
LMNA splice mod: inconclusive; ALDH1A1 block: inconclusive; G9a inh: inactive; Sfp inh: inactive; KDM4E inh: inconclusive; miR-21 act: inactive

What do the screens show for `Cc1cc(C)c(OCC(=O)N(Cc2ccc(N(C)C)cc2)CC2CCCO2)c(C)c1` (stereo not given)?
G9a inh: 12.6µM; miR-21 act: inactive

Results for CCc1cc(C(=O)Nc2cc(S(=O)(=O)N(CC)CC)ccc2N2CCOCC2)sc1C ?
G9a inh: 39.8µM

Results for CCOC(=O)C1C(=O)CC(=O)CC1CC(C)SCC (stereo not given) ?
LMNA splice mod: inactive; ALDH1A1 block: 13µM; G9a inh: inactive; Sfp inh: inactive; KDM4E inh: inactive; miR-21 act: inactive

How did COc1ccc(NC(=O)COc2nsnc2N2CCOCC2)cc1 do in these assays?
ALDH1A1 block: inconclusive; G9a inh: inactive[12.7 µM]; Sfp inh: inactive; KDM4E inh: inactive; miR-21 act: inactive

Results for Cc1ccc(C)c(N(CC(=O)NC(C)C)C(=O)CCC(=O)Nc2ccccn2)c1 ?
G9a inh: inactive; Sfp inh: inactive; miR-21 act: inactive

How did CCCCc1cc(=O)oc2cc(C)cc(OCC(=O)NCc3ccncc3)c12 do in these assays?
G9a inh: inactive; Sfp inh: inactive; miR-21 act: inactive

How did CC(=O)N1CCCc2cc(S(=O)(=O)NC(C(=O)NC(C)c3ccccc3)C(C)C)ccc21 (stereo not given) do in these assays?
LMNA splice mod: inconclusive; ALDH1A1 block: 3.2µM; G9a inh: inactive; Sfp inh: inactive; KDM4E inh: inactive; miR-21 act: inactive
